Where “and” joins values, the source holds several entries; their conditions need not be identical. Equal values may be shown once. About 5,800 (36%) of roughly 16,000 compounds were called active. Another 23% or so got no clear call; they are omitted. The list shows a part of the results. Unmarked numbers belong to inactive results. Calls come from the whole dose curve; as a rule, active = well fitted curve in the direction sought with a large enough effect; inconclusive = small, poorly fitted or top-dose-only effect, or effect the other way; inactive = no such curve, though single readings can be large or run the other way.
The compounds below were run against Cytochrome P450 2C19 (Homo sapiens) (UniProt P33261) (assay: Cytochrome panel assay with activity outcomes). Conditions: recombinant CYP, pro-luciferin dealkylation, luminescence, p450-cyp2c19; series mostly up to 57.1 µM; activity, negative = inhibition: at the top concentration.
Cytochrome P450 2C19 (Homo sapiens), sequence (P33261 whole entry, looked up): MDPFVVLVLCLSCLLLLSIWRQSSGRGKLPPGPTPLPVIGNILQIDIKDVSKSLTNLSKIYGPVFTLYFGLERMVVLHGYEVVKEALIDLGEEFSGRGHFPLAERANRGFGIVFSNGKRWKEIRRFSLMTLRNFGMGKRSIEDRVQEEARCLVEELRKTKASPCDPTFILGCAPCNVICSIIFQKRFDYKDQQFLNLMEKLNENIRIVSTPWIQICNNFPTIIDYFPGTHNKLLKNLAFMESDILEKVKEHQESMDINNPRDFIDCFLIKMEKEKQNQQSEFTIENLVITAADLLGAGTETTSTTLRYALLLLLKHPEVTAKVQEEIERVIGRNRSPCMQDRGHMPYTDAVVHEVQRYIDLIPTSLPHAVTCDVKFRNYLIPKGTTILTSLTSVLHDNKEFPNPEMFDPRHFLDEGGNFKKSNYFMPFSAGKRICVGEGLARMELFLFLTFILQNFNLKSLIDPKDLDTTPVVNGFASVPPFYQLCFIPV
% is set by controls: 0 for no effect and ±100 for the full control effect.

SMILES	activity, negative = inhibition	AC50
CCSc1nnc2n(N)c(=O)c3ccccc3n12	-68.5%	–
CC(CO)Nc1nc(SCc2ccccc2)nc2sc3c(c12)CCC3 (configuration not stated)	–	3.16 µM (active)
C[C@H]1CCCC=CC2C[C@H](OC(=O)CN(C)C)C[C@@H]2[C@@H](O)/C=C\C(=O)O1 (some centres not stated)	8.1% [at 11.4 µM]	–
O=C1C=C(c2cccs2)CC(c2cccs2)C1n1cnc([N+](=O)[O-])c1 (configuration not stated)	–	10 µM (active)
CO[C@@H]1COC(=O)C/C=C\[C@@H](C)[C@@H]2C=C[C@H](O)[C@@H](COC(=O)CCC[C@H]1C)O2	-8.99% [at 11.4 µM]	–
O=c1c2c(-c3ccc(Cl)cc3)csc2nc2n1CCC2	–	8.91 µM (active)
O=C(NC1CCCCC1)c1sc(=S)n2c1[nH]c(=O)c1ccccc12	–	4.47 µM (active)
C/C(CCN1CCCc2nc(C)c(C)cc21)=N\OC[C@@H](O)[C@@H]1O[C@@H]2OC(C)(C)O[C@@H]2[C@H]1O	-36.9% [at 11.4 µM]	–
C[C@@H](Cc1cccc(C(F)(F)F)c1)NCCOC(=O)c1ccccc1	-54.8% [at 25.6 µM]	–
O=C(Oc1ccccc1)N1CCC2(CC1)CN(c1ccccn1)C2	-4.95%	–
CC(C)OC(=O)c1nnn(-c2nonc2N)c1CSc1ccccn1	–	0.251 µM (active)
COc1ccccc1-c1ccc2ncnc(NCc3cccnc3)c2c1	–	0.00794 µM (active)
O=C(COc1ccc(-c2ccccc2)cc1)N/N=C/c1ccccc1Br	–	2.51 µM (active)
Cc1csc(NC(=O)Cc2c[nH]c3ccccc23)n1	–	7.08 µM (active)
C[C@H](NC[C@H](O)CP(=O)(O)CC1CCCCC1)c1ccc(Cl)c(Cl)c1	-9.58%	–
CCCNC1CCS(=O)(=O)C1 (configuration not stated)	3.5%	–
COC(Cc1nnc(SC)n1-c1ccc(Cl)cc1)OC	-9.57%	–
CCCCNN	-44.3% [at 11.4 µM]	–
COc1cc(OC)cc(C(=O)NC(=S)Nc2ccc(Cl)c(C(=O)O)c2)c1	-28.3%	–
CC#CCOC(=O)c1c(C)nc2sc3c(c2c1N)CC[C@@H](O)C3	–	25.1 µM (active)
COc1ccc(/C=N/NC(=O)c2ccccc2)cc1CN1CCN(c2ccc(F)cc2)CC1	–	17.8 µM (active)
N[C@@H](CSCc1ccccc1)C(=O)O	-4.77% [at 11.4 µM]	–
O=C(c1ccc(Cl)cc1)N1CCN(C(=O)c2ccco2)CC1	-25.8%	–
CC(C)(C)C(=O)Nc1ccnc(-c2cccnc2)n1	–	2.24 µM (active)

SMILES	activity, negative = inhibition	AC50
NC(=O)c1ccc(C2SCC(=O)N2Cc2ccccc2)cc1 (configuration not stated)	–	10 µM (active)
Fc1ccc(-c2cn3cc(C(F)(F)F)cc(Cl)c3n2)cc1	–	10 µM (active)
O=C(/C=C\NCC(=O)c1ccccc1)c1ccccc1	–	3.98 µM (active)
N#C/C(=C\c1ccc(O)c(O)c1)C(=O)OCCc1cccs1	–	6.31 µM (active)
O=C(NCc1ccc(F)cc1)C(c1ccncc1)N(C(=O)c1csnn1)C1CC1 (configuration not stated)	–	3.55 µM (active)
COc1cccc(-c2cc(C(=O)Nc3cccc(O)c3)no2)c1	–	3.16 µM (active)
CC(C)(C)Cn1nc(-c2ccc(Cl)cc2)c2c(N)ncnc21	-23%	–
CCOC(=O)N1CCN(S(=O)(=O)c2ccc3[nH]cc(C(=O)O)c(=O)c3c2)CC1	-23.3%	–
Cc1ccc2c(c1)C(=O)[C@@]1(O)CCN(c3ccccc3)C1=N2	–	7.94 µM (active)
O=C(c1cccs1)n1nc(-c2ccc(Cl)cc2)nc1NCc1ccco1	–	14.1 µM (active)
COC(=O)c1ccccc1NC(=O)CSc1nnc(C(CO)NC(=O)c2ccccc2Cl)n1C (configuration not stated)	-8.18%	–
CC(C)CCN1CC(C(=O)N2CCN(c3ccc(F)cc3)CC2)CC1=O (configuration not stated)	-56.6%	–
CCCc1nnc(SCC(=O)N2C(C)CCCC2C)n1CCCOC (configuration not stated)	–	28.2 µM (active)
Cn1cccc1C(=O)N1CCC2(CCCN(c3ccc(-c4ccccc4)cc3)C2)CC1	-39.1%	–
COc1cccc(/C(O)=C2/C(=O)C(=O)N(c3ccccn3)C2c2ccc(OC)c(OC)c2)c1 (configuration not stated)	1.45%	–
Cc1cc(NC(=O)CSc2nc3ccccc3c(=O)n2CCCC(=O)NCc2ccco2)n[nH]1	–	2.24 µM (active)
C1=C(CN2CCOCC2)COc2c1cccc2OC[C@@H]1CNCCO1	-40.5%	–
O=C(NNC(=S)NC(=O)c1cccnc1)c1ccccc1	-21.7%	–
Cc1cc(Cl)ccc1Oc1ncc(-c2ccc(Cl)cc2)cn1	–	2.51 µM (active)
O=C1C[C@@H](O)[C@@H](O)[C@H]2[C@@H]3C(=O)N(c4cccc(Oc5ccccc5)c4)C(=O)[C@@H]3CC[C@H]12	5.15% [at 11.4 µM] and -20.4% [at 11.4 µM]	–
C#CCCCC(=O)Nc1ccccc1	-21.6%	–
NC(=NCc1ccc(Cl)c(Cl)c1)NC(=O)c1nc(Cl)c(N)nc1N	-23%	–
CC1(C)Oc2cc(N)c([N+](=O)[O-])cc2O1	–	10 µM (active)
